From PubChem BioAssay AID1159580 (chemical genetic matrix, 2015)
Values joined by “and” are separate entries in the source; they are usually repeats but may differ in a detail not shown here. Identical values can stand only once. The whole screen tested about 5,500 compounds, of which about 2,000 (36%) were called active. About 18% were inconclusive and are not listed. No stated cut-off is given here; in the data, active means normalized growth mostly below about 0.91 (no sharp cut-off); inconclusive means no clear call, values can overlap the other calls; inactive means mostly above about 0.92. Some of the results follow.

Assay: chemical genetic growth profiling, strain panel (AID 1159580);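 further: tested at 20 µM; growth read once vehicle control cultures reached saturation at 30 °C; 1 = growth at the plate median or of vehicle wells; lower values mean less growth of the strain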
Conditions: S. cerevisiae deletion strains, growth OD

Measured: normalized growth

O=C1C=CC2=C3c4cc(O)c(O)cc4CC3(O)COC2=C1O (centres undefined)
inactive: locus YAL021C, strain ccr4, active compounds read low 0.933 | locus YAL026C, strain drs2, active compounds read low 0.945 | locus YAL030W, strain snc1, active compounds read low 1.02 | locus YBL061C, strain skt5, active compounds read low 0.993 | locus YBR009C, strain hhf1, active compounds read low 0.999 | locus YBR021W, strain FUR4, active compounds read low 1.04 | locus YBR023C, strain chs3, active compounds read low 0.949 | locus YBR171W, strain sec66, active compounds read low 1.06 | locus YBR229C, strain ROT2, active compounds read low 0.996 | locus YBR231C, strain swc5, active compounds read low 0.929 | locus YBR279W, strain paf1, active compounds read low 0.964 | locus YCL011C, strain gbp2, active compounds read low 1.02 | locus YCL016C, strain dcc1, active compounds read low 1.01 | locus YCL029C, strain bik1, active compounds read low 1.04 | locus YCL061C, strain MRC1, active compounds read low 1.01 | locus YCL069W, strain vba3, active compounds read low 1.03 | locus YCR088W, strain abp1, active compounds read low 1.05 | locus YDL005C, strain med2, active compounds read low 1.06 | locus YDL035C, strain GPR1, active compounds read low 0.904 | locus YDL040C, strain nat1, active compounds read low 1.04 | locus YDL074C, strain BRE1, active compounds read low 0.898 | locus YDL101C, strain DUN1, active compounds read low 0.946 | locus YDL134C, strain PPH21, active compounds read low 0.942 | locus YDL185W, strain tfp1, active compounds read low 0.997 | locus YDL192W, strain arf1, active compounds read low 0.998 | locus YDR001C, strain nth1, active compounds read low 1.04 | locus YDR101C, strain arx1, active compounds read low 1.06 | locus YDR137W, strain rgp1, active compounds read low 0.972 | locus YDR159W, strain sac3, active compounds read low 1.13 | locus YDR195W, strain ref2 1.11 | locus YDR297W, strain sur2, active compounds read low 1.01 | locus YDR318W, strain mcm21, active compounds read low 1.01 | locus YDR334W, strain swr1, active compounds read low 0.992 | locus YDR335W, strain msn5, active compounds read low 1.01 | locus YDR388W, active compounds read low 1.03 | locus YDR392W, strain spt3, active compounds read low 1.03 | locus YDR502C, strain sam2, active compounds read low 1.01 | locus YEL003W, strain gim4, active compounds read low 1.01 | locus YEL037C, strain rad23, active compounds read low 1.01 | locus YEL061C, strain CIN8 (second series), active compounds read low 1.04 | locus YEL061C, strain CIN8, active compounds read low 0.964 | locus YER015W, strain faa2, active compounds read low 0.99 | locus YER016W, strain bim1, active compounds read low 1.04 | locus YER110C, active compounds read low 1.05 | locus YER111C, strain swi4, active compounds read low 1.01 | locus YER155C, strain BEM2 (second series), active compounds read low 1.03 | locus YER155C, strain BEM2, active compounds read low 1.05 | locus YER167W, strain BCK2, active compounds read low 1.06 | locus YFR010W, strain ubp6, active compounds read low 0.985 | locus YGL078C, strain dbp3, active compounds read low 1.02 | locus YGL086W, strain mad1, active compounds read low 1.02 | locus YGL167C, strain pmr1, active compounds read low 1.03 | locus YGL173C, strain kem1, active compounds read low 0.947 | locus YGL227W, strain vid30, active compounds read low 1.06 | locus YGL240W, strain doc1, active compounds read low 1.11 | locus YGL248W, strain PDE1, active compounds read low 0.934 | locus YGL253W, strain hxk2, active compounds read low 0.959 | locus YGR078C, strain PAC10, active compounds read low 0.957 | locus YGR135W, strain pre9, active compounds read low 0.985 | locus YGR252W, strain gcn5, active compounds read low 0.966 | locus YHR013C, strain ard1, active compounds read low 0.901 | locus YHR030C, strain SLT2, active compounds read low 0.999 and 0.987 | locus YHR079C, strain IRE1 (second series), active compounds read low 1.03 | locus YHR079C, strain IRE1, active compounds read low 1.01 | locus YHR094C, strain hxt1, active compounds read low 1.05 | locus YHR129C, strain ARP1, active compounds read low 0.967 | locus YHR142W, strain chs7, active compounds read low 0.943 | locus YHR200W, strain rpn10, active compounds read low 1.03 | locus YIL066C, strain RNR3, active compounds read low 0.881 | locus YIL073C, strain SPO22, active compounds read low 0.812 | locus YIL125W, strain kgd1, active compounds read low 1.01 | locus YIR030C, strain dcg1, active compounds read low 1.03 | locus YJL092W, strain hpr5, active compounds read low 1.04 | locus YJL095W, strain BCK1 (second series), active compounds read low 1.01 | locus YJL095W, strain BCK1, active compounds read low 0.926 and 1.02 | locus YJL115W, strain asf1, active compounds read low 1.05 | locus YJL129C, strain trk1, active compounds read low 1.09 | locus YJL134W, strain LCB3, active compounds read low 0.999 | locus YJL154C, strain vps35, active compounds read low 1.03 | locus YJL164C, strain tpk1, active compounds read low 0.968 | locus YJL166W, strain qcr8, active compounds read low 0.995 | locus YJL168C, strain set2, active compounds read low 1.01 | locus YJL187C, strain SWE1, active compounds read low 0.986
active: locus YAL013W, strain DEP1, active compounds read low 0.873 | locus YDR069C, strain doa4, active compounds read low 0.896 | locus YDR162C, strain NBP2, active compounds read low 0.789 | locus YGR229C, strain SMI1, active compounds read low 0.557 | locus YHR027C, strain rpn1, active compounds read low 0.908 | locus YJL187C, strain SWE1 (second series), active compounds read low 0.826
